Data published in the supplement of paper PMC6555819.

Key:
Test in all cases: PBM binding z-score (relative to random genomic background probes); higher = stronger binding; sequences stand for … in GC…GCGATTGACAGCGTAGAATGAAGG
[1] = tested on: LXRa:RXRa (NR concentration 270 nM, RXRa partner concentration 90 nM)
Outline: (§1)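 Antibodies against each partner of ligand-free nuclear receptor dimers (one per run) detected binding on custom Agilent 4×180K protein-binding microarrays after 1 h incubation. The double-stranded probes had 34-nt variable regions carrying direct-repeat seeds, single-nucleotide variants, half-site ablations and random human genomic background sequences. Binding z-scores, from regression-normalized fluorescence, use the random background probes as reference.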

[2] = tested on: LXRa homodimer (NR concentration 270 nM)
Outline: as §1

[3] = tested on: LXRb homodimer (NR concentration 270 nM)
Outline: as §1

[4] = tested on: PPARa:RXRa (NR concentration 270 nM, RXRa partner concentration 90 nM)
Outline: as §1

[5] = tested on: PPARg:RXRa (NR concentration 180 nM, RXRa partner concentration 90 nM)
Outline: as §1

[6] = tested on: PPARg:RXRa 270nM:90nM, anti-RXR (NR concentration 270 nM, RXRa partner concentration 90 nM)
Outline: as §1

[7] = tested on: PPARg:RXRa 30nM:10nM, anti-RXR (NR concentration 30 nM, RXRa partner concentration 10 nM)
Outline: as §1

[8] = tested on: PPARg:RXRa 90nM:30nM, anti-RXR (NR concentration 90 nM, RXRa partner concentration 30 nM)
Outline: as §1

[9] = tested on: PPARg:RXRa DBDmut IVT, anti-RXR (DBD mutation: RXRa K156A/R161A, NR concentration 270 nM, RXRa partner concentration 90 nM)
Outline: as §1

[10] = tested on: PPARg:RXRa IVT, anti-PPARg (NR concentration 270 nM, RXRa partner concentration 90 nM)
Outline: as §1

[11] = tested on: PPARg DBDmut:RXRa IVT, anti-PPARg (DBD mutation: PPARg1 K132A/R137A, NR concentration 270 nM, RXRa partner concentration 90 nM)
Outline: as §1

[12] = tested on: PPARg DBDmut IVT, anti-PPARg (DBD mutation: PPARg1 K132A/R137A, NR concentration 270 nM)
Outline: as §1

[13] = tested on: PPARg homodimer (NR concentration 180 nM)
Outline: as §1

[14] = tested on: PXR:RXRa (NR concentration 270 nM, RXRa partner concentration 90 nM)
Outline: as §1

[15] = tested on: PXR homodimer (NR concentration 270 nM)
Outline: as §1

[16] = tested on: RARa:RXR (NR concentration 270 nM, RXRa partner concentration 90 nM)
Outline: as §1

[17] = tested on: RARa homodimer (NR concentration 270 nM)
Outline: as §1

[18] = tested on: RARb:RXRa (NR concentration 270 nM, RXRa partner concentration 90 nM)
Outline: as §1

[19] = tested on: RARb homodimer (NR concentration 270 nM)
Outline: as §1

Row | Sequence | PBM binding z-score [1] | PBM binding z-score [2] | PBM binding z-score [3] | PBM binding z-score [4] | PBM binding z-score [5] | PBM binding z-score [6] | PBM binding z-score [7] | PBM binding z-score [8] | PBM binding z-score [9] | PBM binding z-score [10] | PBM binding z-score [11] | PBM binding z-score [12] | PBM binding z-score [13] | PBM binding z-score [14] | PBM binding z-score [15] | PBM binding z-score [16] | PBM binding z-score [17] | PBM binding z-score [18] | PBM binding z-score [19]
1 | CCTACTGGGCCAAAAAGTTCATTGATGCCGATAA | 1.47 | 2.92 | -0.369 | 1.72 | 1.09 | 1.53 | 0.0164 | 1.05 | 3.74 | 2.64 | -1.13 | -0.236 | 1.35 | 2.98 | 9.58 | 1.23 | 0.294 | 2.24 | 2.64
2 | TCTCGGAGGACACCAAAGGTCAGAGCTCGACATC | 4.25 | 3.82 | -0.0325 | 3.65 | 2.04 | 3.71 | 2.56 | 3.22 | 1.47 | 1.71 | -0.171 | -0.615 | 3.42 | 4.41 | 0.454 | 4.86 | 1.44 | 4.21 | 4.64
3 | CGTCCGAGGTCATAGGAGGTCAGTGAAGACAGAT | 7.86 | 5.54 | 1.19 | 6.37 | 6.96 | 6.5 | 2.81 | 5.53 | 3.62 | 4.71 | 1.87 | 0.417 | 5.49 | 7.21 | 6.7 | 6.7 | 2.36 | 5.36 | 5.04
4 | GATACAGGGTCAGCTACAGGCCAGAGTATGGAAA | 2.54 | -0.531 | -0.596 | 4.88 | 4.13 | 3.43 | 0.683 | 2.17 | 1.22 | 2.25 | 0.112 | -0.146 | 1.47 | 2.17 | -0.273 | 3.3 | 0.244 | 4.02 | 2.99
5 | GCTGCTAGGTCAACTGATGGTCACCTAAAGCTCG | 3.3 | 0.787 | 0.117 | – | 3.2 | 3.59 | 0.832 | 2.56 | 5.16 | 4.59 | -0.0462 | -0.599 | 1.66 | 2.06 | -0.358 | 3.26 | 0.182 | 4.24 | 3.93
6 | CGAACGAGGTCATCCAGGACAGTGAATACATTGA | 6.03 | 1.53 | 1.78 | 6.37 | 7.79 | 7.07 | 3.9 | 6.1 | 5.37 | 6.11 | 3.53 | 2.68 | 4.36 | – | 9.68 | 6.05 | 1.86 | 5.11 | 4.1
7 | TAGCCTAGGTCATGCGGGACAGTATAGTGTCGGC | 2.99 | 0.386 | -0.0861 | 3.53 | 2.48 | 2.57 | 0.321 | 1.17 | 1.71 | 3.2 | 0.574 | 0.484 | 1.45 | 1.82 | -0.102 | 2.58 | -0.0247 | 3.72 | 2.99
8 | CAAACCAGGTCACAGAGGTCAAAGTCCGTGCGTA | 6.8 | 7.74 | 2.6 | 6.49 | 8.73 | 7.69 | 5.28 | 7.12 | 6.56 | 7.43 | 3.56 | 2.74 | 5.78 | 7.23 | 14.2 | – | 4.25 | 5.41 | 5.56
9 | CCAACTGGGCCAAAAAGGTCATTGATGCCGATAA | 4.4 | 3.17 | 0.337 | 4.57 | 3.08 | 4.09 | 1.65 | 3.3 | 4.24 | 3.89 | -0.199 | -0.68 | 2.84 | 4.6 | 3 | 4.65 | 1.31 | 3.94 | 4.36
10 | TCTGCTAGGTCAACGATGGTCAGTTAATCTGCTA | 2.65 | -0.279 | 0.325 | 3.04 | 2.14 | 2.8 | 1.79 | 2.47 | 4.02 | 4.08 | 0.247 | 0.848 | 1.07 | 1.88 | -0.482 | 2.17 | -0.966 | 4.04 | 3.26
11 | GATACAGGGTCGGCTAGAGGCCAGAGTATGGAAA | 0.191 | -0.632 | -1.28 | 1.36 | 0.561 | 0.616 | -0.167 | 0.215 | -0.804 | -0.134 | -0.784 | -0.716 | 0.88 | 0.712 | -0.222 | 1.39 | -0.471 | 1.56 | 1.32
12 | TAGCCTAGGTCATGCGGCCCAGTATAGTGTCGGC | 3.19 | 0.125 | -0.105 | 3.52 | 2.04 | 2.49 | 0.144 | 1.04 | 1.17 | 2.78 | -0.45 | -0.404 | 0.605 | 1.27 | -0.926 | 2.1 | -0.495 | 3.72 | 2.78
13 | CGCACTAGGTCATCCAGGACAGTGAATACATTGA | 2.83 | 0.736 | 0.107 | 4.49 | 7.36 | 6.27 | 3.65 | 5.62 | 7.71 | 8.07 | 2.66 | 1.65 | 1.92 | 1.97 | 0.888 | 2.65 | 0.479 | 3.88 | 3.11
14 | CGAACTAGGTCTAAGGACAGTGAAAGGCGACGTA | -0.762 | -0.416 | -1.3 | 0.792 | 2.4 | 3.45 | 1.89 | 3.31 | 2.2 | 1.78 | – | -0.598 | -0.156 | -0.521 | -0.563 | 0.0659 | -0.52 | 0.287 | 0.133
15 | AATACAGGGTAACTAGGCCAGAGTAGGTACGAAT | 0.106 | -0.23 | -0.0777 | – | 2.82 | 2.44 | 0.877 | 1.88 | 3.4 | 4.67 | 1.24 | 0.826 | 0.854 | -0.078 | 0.0219 | -0.00374 | 0.0183 | 0.804 | 0.549
